Compounds with a hit are over-represented: about 2.4% of the library has one in this group of screens.
PfM18AAP inh-1: PfM18AAP inhibitors, malaria aminopeptidase, primary screen, biochemical, QFRET, recombinant enzyme | H-Glu-NHMec fluorogenic cleavage | 290,000 compounds, 1.2% hits | M18 aspartyl aminopeptidase (Plasmodium falciparum 3D7) | inhibition, % at 7.35 µM;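 active = inhibition above the campaign mean inhibition over all tested compounds plus 3 SD, cut at about 28% in these data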;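 also: 0% = plate median of test compound wells and 100% = 2 mM ZnCl2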
PfG6PD inh: PfG6PD enzyme inhibitors, primary screen, biochemical, fluorescence intensity, uHTS; AID 504690, 2011; inhibition, % at 20 µM; glucose-6-phosphate dehydrogenase-6-phosphogluconolactonase (Plasmodium falciparum 3D7); PfGluPho enzyme, NADPH resazurin-diaphorase fluorescence; 350,000 compounds, 0.78% hits;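 active = inhibition reaching at least a set limit at 20 µM in the primary screen, cut at about 59% in these data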;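 also: 0% = DMSO wells with substrate and 100% = DMSO wells lacking glucose-6-phosphate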
A3A deaminase: APOBEC3A ssDNA deaminase inhibitors, primary screen, selectivity assay for APOBEC3G inhibitor project, biochemical, FAM/TAMRA oligo cleavage fluorescence | DNA dC->dU-editing enzyme APOBEC-3A (Homo sapiens), P31941 | recombinant A3A, FAM/TAMRA ssDNA deamination fluorescence | inhibition, % at 20 µM | 330,000 compounds, 0.41% hits | AID 493011, 2011;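 active = at least 40% inhibition at 20 µM here, with at most 30% in a related deaminase screen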;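 also: plate controls were A3A with DMSO for no effect and wells lacking A3A enzyme for full effect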
APOBEC3G inh: APOBEC3G DNA deaminase inhibitors, primary screen, biochemical, fluorescence, single-stranded DNA substrate, uHTS | DNA dC->dU-editing enzyme APOBEC-3G (Homo sapiens), Q9HC16 | recombinant A3G, ssDNA deamination FAM/TAMRA fluorescence | inhibition, % at 20 µM | 330,000 compounds, 0.28% hits;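 active = inhibition of at least 40% at 20 µM, with no more than 30% in the related APOBEC3A deaminase screen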;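 also: plate controls were DMSO wells with A3G for no effect and wells lacking A3G enzyme for full effect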
Target sequence (Q9HC16 whole entry, looked up): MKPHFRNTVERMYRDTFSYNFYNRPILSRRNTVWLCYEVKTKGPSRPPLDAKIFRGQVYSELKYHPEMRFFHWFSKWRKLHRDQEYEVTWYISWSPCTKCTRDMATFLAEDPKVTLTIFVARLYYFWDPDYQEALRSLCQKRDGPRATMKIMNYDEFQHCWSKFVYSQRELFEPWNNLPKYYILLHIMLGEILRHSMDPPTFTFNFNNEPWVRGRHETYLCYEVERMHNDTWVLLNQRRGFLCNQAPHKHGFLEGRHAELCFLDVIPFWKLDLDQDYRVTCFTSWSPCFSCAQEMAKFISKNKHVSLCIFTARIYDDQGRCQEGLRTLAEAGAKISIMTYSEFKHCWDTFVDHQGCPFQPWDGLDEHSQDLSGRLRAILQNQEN
Yeast superoxide: reduction of superoxide in aged yeast, primary screen, HTS; AID 2690, 2010; superoxide response (% of plate mean), % at 10 µM; 330,000 compounds, 0.18% hits; S. cerevisiae aged cells, superoxide DHE fluorescence; active compounds read low;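 active = superoxide response under a set limit, about three screen SD below normal, cut at about 65% in these data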;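 also: yeast aged for seven days with compound at 30 °C before DHE staining; 100% = average MFI of all compound-treated wells on the plate with controls excluded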
PfM18AAP inh-2: PfM18AAP inhibitors, malaria aminopeptidase, confirmation, biochemical, QFRET, recombinant enzyme, triplicate. inhibition, % at 7.35 µM. AID 2170, 2009. H-Glu-NHMec fluorogenic cleavage. shares compounds with PfM18AAP inh-1. 2,400 compounds, 28% hits;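 active = mean inhibition over replicate wells above the hit cutoff set for the earlier primary screen, cut at about 29% in these data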;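 also: 0% = median of test compound wells and 100% = 2 mM ZnCl2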
CTSL1 counter: cathepsin L1 inhibitors, retest, confirmation, counter-screen for PFM18AAP inhibitor project, biochemical, QFRET, triplicate; purified cathepsin L1, Z-Leu-Arg-MCA fluorescence; shares compounds with PfM18AAP inh-1; inhibition, % at 5.96 µM; 2,400 tested, under 10 active; AID 2178, 2009;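 active = average inhibition across replicates above the hit cutoff set in the earlier primary screen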;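 also: 0% = median of test compound wells and 100% = Z-Phe-Ala-diazomethylketone 1 µM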
A3G conf: APOBEC3G deaminase inhibitor retest, confirmation, biochemical, fluorescence, single-stranded DNA substrate, single concentration | shares compounds with APOBEC3G inh | recombinant A3G ssDNA deaminase, UDG/FAM-TAMRA fluorescence | inhibition, % at 20 µM | 890 compounds, 72% hits | AID 493152, 2011;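 active = inhibition reaching a set limit in any replicate at 20 µM, the limit being 80% of the first screen's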
UDG ctr A3G: E. coli UDG inhibitors, confirmation, counter-screen for APOBEC3G inhibitor project, biochemical, single concentration, fluorescence, FAM/TAMRA oligo. shares compounds with APOBEC3G inh. UDG counterscreen. inhibition, % at 20 µM. 710 tested, under 10 active. AID 504715, 2011;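 active = compounds giving 40% or more inhibition at 20 µM in any one of the three replicates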;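 also: plate controls were DMSO wells with UDG and oligo for no effect and DMSO wells lacking both for full effect; inhibitors lower the FAM signal released by uracil excision and alkaline cleavage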
Target sequence (P12295 whole entry, looked up): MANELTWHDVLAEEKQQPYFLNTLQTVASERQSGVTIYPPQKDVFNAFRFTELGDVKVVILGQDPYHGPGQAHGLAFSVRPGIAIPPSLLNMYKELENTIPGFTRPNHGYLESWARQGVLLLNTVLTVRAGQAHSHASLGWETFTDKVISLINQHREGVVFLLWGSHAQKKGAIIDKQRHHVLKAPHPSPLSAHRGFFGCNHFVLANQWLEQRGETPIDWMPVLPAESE
PfG6PD confirm: PfG6PD inhibitors, hit retest, confirmation, biochemical, fluorescence intensity, single concentration; shares compounds with PfG6PD inh; recombinant PfGluPho, NADPH-diaphorase-resazurin fluorescence; inhibition, % at 20 µM; 2,400 compounds, 34% hits;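 active = inhibition of at least 50% at 20 µM in any single replicate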;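 also: 0% = DMSO with substrate and 100% = DMSO lacking glucose-6-phosphate substrate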
Diaphorase 10uM: diaphorase inhibitors and chemical oxidizers, confirmation, counter-screen for P. falciparum G6PD inhibitor project, biochemical, fluorescence intensity, 10 µM NADPH; shares compounds with PfG6PD inh; diaphorase-coupled resazurin reduction, NADPH 10 uM; inhibition, % at 20 µM; 820 compounds, 39% hits; AID 504862, 2011;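 active = average inhibition reaching 50% or more with the compound at 20 µM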;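 also: resorufin red fluorescence formed as diaphorase reduces resazurin using NADPH; 0% = DMSO with enzyme and 100% = DMSO without enzyme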
Diaph ctr 30uM: diaphorase inhibitors and chemical oxidizers, confirmation, counter-screen for P. falciparum G6PD inhibitor project, biochemical, fluorescence intensity, 30 µM NADPH | shares compounds with PfG6PD inh | AID 504863, 2011 | 820 compounds, 29% hits | inhibition, % at 20 µM | Diaphorase/resazurin coupled assay, resorufin fluorescence;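 active = inhibition averaging 50% or more, tested at 20 µM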;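 also: 0% = DMSO with enzyme and 100% = DMSO wells lacking diaphorase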
* hit, by the source's call; . = no result shown.

SMILES	PfM18AAP inh-1	PfG6PD inh	A3A deaminase	APOBEC3G inh	Yeast superoxide	PfM18AAP inh-2	CTSL1 counter	PfG6PD confirm	others
CCc1nc(SCC(=O)NC2CCCC2)c2c(=O)n(C)c(=O)n(C)c2n1	1	6	1	-5	91	.	.	.
COc1ccc(O)c(C(=O)C2c3ccccc3C(=O)N2c2ccc(C)cc2)c1 (stereo unspecified)	40*	66*	-1	75*	147	26	4	-6	A3G conf=88*;UDG ctr A3G=-5
COc1cc(C2Nc3ccccc3C(=O)N2c2ccccc2OC)ccc1O (stereo unspecified)	-6	11	-1	-3	111	.	.	.
COc1ccc(-n2c(SCC(=O)C(C)(C)C)nc3c(sc(=S)n3-c3ccccc3)c2=O)c(OC)c1	37*	78*	1	40*	114	14	4	.	A3G conf=50*;UDG ctr A3G=-2
CSc1ccccc1NC(=O)Cn1nnc(-c2ccc(S(C)(=O)=O)cc2)n1	0	-7	-4	-9	103	.	.	.
COC(=O)C1=C(C)OC(N)=C(C#N)C1c1ccccc1 (stereo unspecified)	0	-8	1	-3	96	.	.	.
O=C(CNC(=O)c1ccc(Br)cc1)NCC(=O)OCC(=O)c1ccc([N+](=O)[O-])cc1	38*	67*	0	3	106	-15	-4	57*	Diaphorase 10uM=-5;Diaph ctr 30uM=-8
CCN(CCCNC(=O)C1CCN(S(=O)(=O)CC)CC1)c1cccc(C)c1	4	19	-9	3	125	.	.	.
N#C/C(=C\c1ccc(O)c(O)c1)C(=O)Nc1cccc2ncccc12	63*	17	8	52*	88	30*	3	.	A3G conf=59*;UDG ctr A3G=-2
COCCCN(CCNC(=O)c1ccc(NC2=NC3CS(=O)(=O)CC3S2)cc1)Cc1ccco1 (stereo unspecified)	-9	-2	-4	-8	87	.	.	.
O=C(NCC(=O)N1CCCCCCC1)c1ccco1	.	7	-1	-4	89	.	.	.
NS(=O)(=O)c1ccc(Nc2nc(-c3ccc(O)cc3O)cs2)cc1	41*	69*	4	0	93	39*	3	-2
Nc1ccc2c(c1)Cc1c(F)cccc1-2	.	-13	.	.	.	.	.	.
Cc1cccc(NC(=S)NCCc2ccccc2)n1	38*	70*	-3	-9	105	10	1	24
O=S(=O)(Nc1cc(Sc2ncn[nH]2)c(O)c2ccccc12)c1ccccc1	38*	102*	-2	61*	.	-202	-3	98*	A3G conf=89*;UDG ctr A3G=-1;Diaphorase 10uM=53*;Diaph ctr 30uM=46
Cc1cccc(C(=O)C2CCN(S(=O)(=O)c3cccc(C(=O)O)c3)CC2)c1	-6	-17	0	-3	.	.	.	.
COc1ccc(/C=C2\SC(=O)N(CCCC(=O)Nc3ccc(C(=O)O)cc3)C2=O)cc1OC	5	2	1	-1	97	.	.	.
CCOc1ccccc1NC(=O)CCS(=O)(=O)c1cccs1	-2	-5	-5	-9	112	.	.	.
Oc1ccc(-c2cn3c(n2)SCC3)cc1O	73*	63*	3	59*	91	65*	-1	89*	A3G conf=76*;UDG ctr A3G=-4;Diaphorase 10uM=21;Diaph ctr 30uM=19
Cc1ccc(C(=O)N2CCN(c3ncccn3)CC2)cc1S(=O)(=O)N1CCCCC1	-3	-3	0	-10	92	.	.	.
Cc1ccc(-n2c(N)c(C(=O)N3CCCCC3)sc2=S)cc1	-25	41	-2	37	80	.	.	.
COc1ccc(-c2n[nH]c(=S)n2Cc2ccco2)cc1	9	36	-3	36	85	.	.	.
Cc1cc2nc3c(=O)[nH]c(=O)[nH]c3nc2c([N+](=O)[O-])c1N	32*	50	.	.	.	1	0	40
Oc1ccc(NCc2ccccc2OCc2ccccc2)cc1	49*	73*	6	11	92	-21	-2	50*	Diaphorase 10uM=-10;Diaph ctr 30uM=-16
COc1ccc(C2C(C(C)=O)=C(O)C(=O)N2c2nccs2)cc1OC (stereo unspecified)	6	-17	.	.	93	.	.	.
SMILES	PfM18AAP inh-1	PfG6PD inh	A3A deaminase	APOBEC3G inh	Yeast superoxide	PfM18AAP inh-2	CTSL1 counter	PfG6PD confirm	others
COC(=O)/C=C1\SC(N2CCOCC2)=C(c2ccc(OC)cc2)C1=O	47*	28	4	55*	76	32*	-1	.	A3G conf=20*;UDG ctr A3G=-3
COc1cc(N=Cc2c(CO)cnc(C)c2O)cc(OC)c1OC	35*	63*	2	-8	111	-13	-1	68*	Diaphorase 10uM=-25;Diaph ctr 30uM=-17
S=c1[nH]c(-c2ccccc2)cn1/N=C/c1cccs1	47*	63*	-2	3	78	39*	3	27
Cc1ccc(-n2sc3ccccc3c2=O)cc1	66*	115*	2	77*	110	76*	6	101*	A3G conf=71*;UDG ctr A3G=-4;Diaphorase 10uM=-23;Diaph ctr 30uM=-23
CC1(NC(=O)CCc2nc3ccccc3c(=O)[nH]2)CCS(=O)(=O)C1 (stereo unspecified)	2	-9	-1	-4	100	.	.	.
Fc1ccccc1/C=N/n1cnnc1	14	3	-4	-5	108	.	.	.
CCOC(=O)c1sc(N)c(C(=O)Nc2ccccc2)c1C	40*	64*	-5	26	97	5	1	15
Cc1c(NS(=O)(=O)c2cccs2)cccc1-c1nc2cccnc2s1	4	-12	1	-3	98	.	.	.

Bioassay records (PubChem)
